Screening data (PubChem BioAssay)
Hits are enriched below; roughly 10% of the tested compounds scored in any of these assays.
Insulin prom inh – TRM-6 insulin promoter activity inhibition. 0.9% of 130,000 active. inhibition, % at 2 µM. TRM-6 cells (human fetal islet line), insulin promoter-eGFP reporter, imaging; reporter expression induced with tamoxifen;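 active means inhibition above the mean plus 3 SD, with well images judged a real hit on visual review, cut at about 60% in these data, passing the limit was not always enough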
p97 ATPase inh – human p97 ATPase inhibition; P55072; inhibition, % at 8 µM; 0.42% of 220,000 active; recombinant p97 ATPase, Kinase-Glo ATP luminescence, 3 h; in the data active means inhibition above about 15%;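 further: 0% = DMSO vehicle and 100% = wells lacking enzyme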
L major viab – inhibitors of Leishmania major promastigote growth | Leishmania major promastigotes, resazurin fluorescence viability | inhibition, % at 10 µM | 9% of 200,000 active; in the data active means inhibition above about 50%;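 further: promastigotes grown with compound for 44 hours at 28 °C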
PTEN del growth – suppresses growth of cells with PTEN deletion; HCT116 PTEN-null viability, CellTiter-Glo, 60 h; hits give low values; viability, % at 10 µM; 1.2% of 140,000 active; AID 827;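 active means viability at or below a set limit, 4 SD under the median of all tested compounds, cut at about 3.7% in these data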;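 further: PTEN knockout HCT116 line with beta catenin targeted HCT116 as companion control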
bCat KO growth – beta-catenin-lacking colon tumor cell growth suppression. HCT116 beta-catenin knockout viability, CellTiter-Glo, 60 h; hits give low values. 1.5% of 140,000 active. viability, % at 10 µM. AID 818;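 active means viability at or under a set limit, the compound median less 4 SD, cut at about 6% in these data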;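 further: 0% = Hyamine 1622 control at 20 µM and 100% = untreated cell control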
ROMK primary – modulators of human ROMK potassium channel; P48048; Tet-inducible ROMK, thallium flux fluorescence; actives lie on both sides; B-score at 10 µM; 2% of 130,000 active; AID 1918;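 active means signal ratio slope over the read window, or its plate-corrected B-score, at least 3 SD from the plate mean, either direction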;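 further: B-score of the F/F0 ratio slope over 7 to 12 s after thallium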
Target sequence (P48048 whole entry, looked up): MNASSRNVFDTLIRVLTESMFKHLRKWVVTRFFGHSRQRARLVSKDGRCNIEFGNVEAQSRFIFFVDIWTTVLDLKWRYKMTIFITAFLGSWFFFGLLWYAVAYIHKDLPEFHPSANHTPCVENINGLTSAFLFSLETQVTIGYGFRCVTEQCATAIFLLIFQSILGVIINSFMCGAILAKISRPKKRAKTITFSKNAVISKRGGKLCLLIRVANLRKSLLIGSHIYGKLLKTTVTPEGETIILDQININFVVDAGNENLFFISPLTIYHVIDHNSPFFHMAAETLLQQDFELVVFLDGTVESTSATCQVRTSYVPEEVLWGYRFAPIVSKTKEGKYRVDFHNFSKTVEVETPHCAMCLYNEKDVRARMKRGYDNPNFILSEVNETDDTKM
Active calls of the source: *.

For COc1ccccc1OCC(=O)NCCSCc1cccc(Cl)c1 the results were Insulin prom inh 17, p97 ATPase inh 1, L major viab -3, PTEN del growth 88 and bCat KO growth 95.
`CCOc1cc(NC(=S)Nc2ccccc2OC)c(OCC)cc1NC(=O)c1ccccc1C` gave Insulin prom inh 10, p97 ATPase inh -1, L major viab 97*, PTEN del growth 81 and bCat KO growth 82.
Screening O=C(c1ccc([N+](=O)[O-])s1)N1CCc2ccccc2C1 returned p97 ATPase inh -5, L major viab 94* and ROMK primary 0.41.
For c1cncc(CNc2ccc3c(c2)OCO3)c1 the results were Insulin prom inh 0, p97 ATPase inh 0, L major viab 52*, PTEN del growth 75 and bCat KO growth 80.
`CCOC(=O)C1=C(C)NC2=C(C(=O)c3ccccc32)C1c1cccc2ccccc12` (centres undefined) gave p97 ATPase inh 0.
CC(=O)Nc1ccc(S(=O)(=O)N2CCN(c3cc(C)ccc3C)CC2)cc1 was read as p97 ATPase inh 6, L major viab -5, PTEN del growth 77 and bCat KO growth 72.
Cc1ccc(C(=O)Nc2cccc(C(=O)NCc3ccccc3)c2)cc1 was read as Insulin prom inh -41, p97 ATPase inh 6, L major viab 52*, PTEN del growth 95 and bCat KO growth 100.
Screening O=C(CN1C(=O)/C(=C2\SC(=S)N(C3CCS(=O)(=O)C3)C2=O)c2ccccc21)Nc1ccccc1 (centres undefined) returned p97 ATPase inh 3, L major viab 91*, PTEN del growth 43 and bCat KO growth 51.
C=CCc1c(C)nc(-c2ccccc2)nc1Nc1ccccc1O was read as Insulin prom inh 4, p97 ATPase inh 9, L major viab 62*, PTEN del growth 89 and bCat KO growth 78.
Screening CCCCCCn1c(CN2CCCCC2C)nc2c1c(=O)n(C)c(=O)n2C (centres undefined) returned Insulin prom inh -69, p97 ATPase inh -8, L major viab 15, PTEN del growth 10 and bCat KO growth 6.0*.
`COc1ccc(C(=O)Nc2ccc(NC(=O)c3cccs3)cc2)cc1Cl` gave Insulin prom inh -37, p97 ATPase inh 5, L major viab -6, PTEN del growth 99 and bCat KO growth 87.
CCOCCCNC(=O)c1ccc(N2CCCC2)c(NS(=O)(=O)c2ccc(C)cc2)c1 was read as p97 ATPase inh 1, L major viab 8 and ROMK primary -0.26.
`COc1cc(/C=C(\C#N)C(=O)NCC2CCCO2)ccc1OC(C)C` (centres undefined) gave Insulin prom inh 70*, p97 ATPase inh 8, L major viab 79*, PTEN del growth 105, bCat KO growth 90 and ROMK primary -0.97.
`c1ccc(Oc2c3ccccc3nc3ccccc23)cc1` gave p97 ATPase inh 7.
`COc1ccccc1CN1C[C@@H]2C[C@@H](c3cccc(C)n3)N3CCC[C@@]23C1=O` gave p97 ATPase inh -5, L major viab -4 and ROMK primary -0.16.
`CCCCN(C)CCCNC(=O)C1CC(=O)N(Cc2ccc(OC)cc2)C1` (centres undefined) gave Insulin prom inh -62, p97 ATPase inh 4, L major viab -3, PTEN del growth 102, bCat KO growth 95 and ROMK primary 0.017.
For Cc1cc2ccccn2c1C(=O)c1cccc([N+](=O)[O-])c1 the results were Insulin prom inh -100, p97 ATPase inh -3, L major viab -8 and ROMK primary 0.069.
O=C(Nc1cc(S(=O)(=O)N2CCCCC2)ccc1N1CCOCC1)c1cc(=O)[nH]c2ccccc12 was read as p97 ATPase inh 6.
Screening FC(F)(F)c1ccc(-c2nnc(-c3ccccn3)c(-c3ccccn3)n2)nc1 returned p97 ATPase inh 4.
Screening Cc1ccc(CNC(=O)c2nn(C)c(C)c2[N+](=O)[O-])cc1 returned Insulin prom inh 23, p97 ATPase inh -2, L major viab 0, PTEN del growth 96, bCat KO growth 108 and ROMK primary 0.31.
For CCCCNC(=O)CCc1nc2cccnc2n1Cc1ccc(OC)cc1 the results were Insulin prom inh 83*, p97 ATPase inh 1, L major viab 17, PTEN del growth 105, bCat KO growth 96 and ROMK primary -0.21.
`COc1cc(/C=C/C(=O)c2c(O)ccc3c(C)cc(=O)oc23)ccc1O` gave Insulin prom inh 27, p97 ATPase inh -3, L major viab 99*, PTEN del growth 45, bCat KO growth 29 and ROMK primary -3.2.
COc1ccc(C(=O)C2CCCN(Cc3cccn3-c3cccnc3)C2)cc1OC (centres undefined) was read as p97 ATPase inh 2 and L major viab 8.
Screening O=C(N/N=C/c1ccccc1)c1n[nH]c2c1CCCC2 returned p97 ATPase inh -4, L major viab 16 and ROMK primary 0.014.
Screening CNC(=S)N(Cc1ccc(OC)cc1)Cc1cc2cccc(C)c2[nH]c1=O returned Insulin prom inh 27, p97 ATPase inh 5, L major viab 57* and ROMK primary 0.041.
`C=CCSc1nc2sc3c(c2c(=O)[nH]1)CCC3` gave Insulin prom inh -27, p97 ATPase inh 2, L major viab -4 and ROMK primary 0.22.
COc1ccc(C(=O)NCc2cc(C)nc3ccccc23)cc1OC was read as Insulin prom inh 100*, p97 ATPase inh 4, L major viab -8 and ROMK primary 1.3.
`COc1cc(/C=C/C(=O)c2c(O)cc(C)oc2=O)cc(OC)c1O` gave Insulin prom inh 7, p97 ATPase inh -5, L major viab 97*, PTEN del growth 73, bCat KO growth 83 and ROMK primary -1.5.
Screening CCN(CC)c1cc2nc(C)n(Cc3ccccc3)c(=O)c2cc1NC(=O)C1CC1 returned Insulin prom inh 85*, p97 ATPase inh 2, L major viab 6, PTEN del growth 88 and bCat KO growth 92.
`CC1(C)C(C=C(Cl)Cl)C1C(=O)N(Cc1cccc(Cl)c1)C1CCS(=O)(=O)C1` (centres undefined) gave Insulin prom inh -38, p97 ATPase inh 2, L major viab 91*, PTEN del growth 71, bCat KO growth 78 and ROMK primary -0.59.
`COc1ccc(-c2nc3ccccc3[nH]2)cc1` gave Insulin prom inh 94*, p97 ATPase inh -43, L major viab 30, PTEN del growth 46, bCat KO growth 47 and ROMK primary -0.0013.
`O=[N+]([O-])c1ccc(NC(=S)NCC(c2cccnc2)N2CCOCC2)cc1` (centres undefined) gave Insulin prom inh 20, p97 ATPase inh 9, L major viab 18 and ROMK primary -0.93.
Screening O=C(CCN1CCc2ccccc2C(c2ccccc2)C1)c1ccc2c(c1)OCCO2 (centres undefined) returned Insulin prom inh 31, p97 ATPase inh 1, L major viab 100*, PTEN del growth 42, bCat KO growth 71 and ROMK primary -1.3.
